This note sets out measurements from PubChem BioAssay (NCATS).

A short description of test [1]: qHTS of pediatric cancer cell lines to identify multiple opportunities for drug repurposing: Confirmatory screen for BT-37 cells (AID 1347117).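 Also: potency is read from the fitted curve at half-maximal effect; viability measured after 48 h of compound exposure; nearly all actives have a fitted effect of over 55% in size.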 The procedure, abridged: (§1)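 Cells (500-1,000/well) rested 5 h, then received compounds for 48 h; metabolically active cells were measured by CellTiter-Glo luminescence. Final concentrations spanned up to 46 µM (MIPE, 11-point) or 0.59 nM-46 µM (NPC, 8-point) in primary screens, 11-point in follow-ups.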
In general terms: Quantitative high-throughput screening tests each substance at several concentrations.

Test [2] can be described thus: qHTS of pediatric cancer cell lines to identify multiple opportunities for drug repurposing: Confirmatory screen for TC32 cells (AID 1347118).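 Also: potency is read from the fitted curve at half-maximal effect; cells exposed to compound for 48 h before the read; nearly all actives have a fitted effect of over 65% in size.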 The procedure, abridged:
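Luminescent CellTiter-Glo read-out of metabolically active TC32 cells after 48 h compound exposure. Primary: MIPE 11-point, 0.78 nM–46 µM; NPC 8-point, 0.59 nM–46 µM. Confirmatory: 11-point dilutions.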

The nature of test [3]: qHTS of pediatric cancer cell lines to identify multiple opportunities for drug repurposing: Confirmatory screen for MG 63 (6-TG R) cells (AID 1347119). Also: potency is read from the fitted curve at half-maximal effect; nearly all actives have a fitted effect of over 55% in size. The procedure, abridged: as §1
Test [4] can be described thus: qHTS of pediatric cancer cell lines to identify multiple opportunities for drug repurposing: Confirmatory screen for Rh41 cells (AID 1347123). Also: potency is read from the fitted curve at half-maximal effect; nearly all actives have a fitted effect of over 60% in size. The essentials: as §1
The nature of test [5]: qHTS of pediatric cancer cell lines to identify multiple opportunities for drug repurposing: Confirmatory screen for RD cells (AID 1347124).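 Also: cells exposed to compound for 48 h before viability readout; nearly all actives have a fitted effect of over 65% in size.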 Also: potency is read from the fitted curve at half-maximal effect. The procedure, abridged:
as §1

A short description of test [6]: qHTS of pediatric cancer cell lines to identify multiple opportunities for drug repurposing: Confirmatory screen for Rh18 cells (AID 1347125). Also: nearly all actives have a fitted effect of over 55% in size. Also: potency is read from the fitted curve at half-maximal effect. The procedure, abridged: as §1
A short description of test [7]: qHTS of pediatric cancer cell lines to identify multiple opportunities for drug repurposing: Confirmatory screen for Rh30 cells (AID 1347126). Also: potency is read from the fitted curve at half-maximal effect; nearly all actives have a fitted effect of over 55% in size. The procedure, abridged:
as §1

Test [8] in a line: qHTS of pediatric cancer cell lines to identify multiple opportunities for drug repurposing: Confirmatory screen for Saos-2 cells (AID 1347127). Also: potency is read from the fitted curve at half-maximal effect; nearly all actives have a fitted effect of over 60% in size. The essentials:
as §1

The nature of test [9]: qHTS of pediatric cancer cell lines to identify multiple opportunities for drug repurposing: Confirmatory screen for OHS-50 cells (AID 1347128). The essentials:
as §1

Test [10] in a line: qHTS of pediatric cancer cell lines to identify multiple opportunities for drug repurposing: Confirmatory screen for SK-N-SH cells (AID 1347129).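 Also: potency is read from the fitted curve at half-maximal effect; cells exposed to compound for 48 h before viability read; nearly all actives have a fitted effect of over 60% in size.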 The essentials:
as §1

Test [11] concerns Zika virus NS2B-NS3 protease (unlinked complex). The experiment in a line: Primary screen GU Rhodamine qHTS for Zika virus inhibitors: Unlinked NS2B-NS3 protease assay (AID 1347159). Also: % is scaled to controls: 0 for no effect and ±100 for the full control effect; nearly all actives have a fitted effect of over 60% in size. The essentials:
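Buffer 10 mM Tris-HCl pH 8.0, 0.01% Tween 20. Unlinked protease 25 nM; compound preincubation 15 min, RT, protected from light. Substrate Rhod110, 1.5 microM; ~15% conversion in 15 min.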

The nature of test [12]: qHTS of pediatric cancer cell lines to identify multiple opportunities for drug repurposing: Confirmatory screen for U-2 OS cells (AID 1347122). Also: nearly all actives have a fitted effect of over 65% in size. Also: potency is read from the fitted curve at half-maximal effect. The essentials: as §1
In test [13] the test system is Zika virus NS2B-NS3 protease. The experiment in a line: Primary screen GU AMC qHTS for Zika virus inhibitors (AID 1347154).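 Also: 0% = no-inhibitor control and -100% = no-enzyme control; nearly all actives have a fitted effect of over 70% in size.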 The essentials:
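Fluorogenic AMC-substrate cleavage by noncovalent NS2B-NS3 protease complex (25 nM, pH 8.0 Tris buffer with Tween 20) followed for 15 minutes at room temperature (~20% conversion). Percent inhibition from ex340/em450 signal change, fitted by 4-parameter Hill equation.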

Test [14] in a line: qHTS of pediatric cancer cell lines to identify multiple opportunities for drug repurposing: Confirmatory screen for control Hh wild type fibroblast cells (AID 1347121). Also: nearly all actives have a fitted effect of over 70% in size. Also: potency is read from the fitted curve at half-maximal effect. The procedure, abridged: as §1

Records with an inconclusive call do not appear. Unmarked numbers belong to inactive results. Active and inactive are the calls of the source. Calls follow the shape of the dose curve; as a rule, active = well fitted curve in the direction sought with a large enough effect; inconclusive = small, poorly fitted or top-dose-only effect, or another doubt; inactive = no such curve, though single readings can be large; an effect the other way counts as inactive or inconclusive.

As to `CCn1nnc2c(N3CCOCC3)nc(-c3ccc(NC(=O)Nc4ccc(C(=O)N5CCN(C)CC5)cc4)cc3)nc21`, the Potency was 0.329 µM (active) in test [1]; 0.293 µM (active) in test [2]; 0.293 µM (active) in test [3]; 0.522 µM (active) in test [4]; 0.414 µM (active) in test [5]; 1.04 µM (active) in [6]. Moreover, the Potency in test [7] is 0.928 µM (active); in test [8], 0.657 µM (active); in test [9], 1.17 µM (active); in test [10] it was 5.9 µM (active). Further, the Potency entry in [11] is “inactive”.
`CN1CCN(Cc2ccc(NC(=O)Nc3ccc(Oc4cc(NC(=O)C5CC5)ncn4)cc3)cc2C(F)(F)F)CC1`: the Potency was 0.369 µM (active) in test [1]; 0.165 µM (active) in test [2]; 2.61 µM (active) in test [3]; 0.737 µM (active) in test [12]; 0.414 µM (active) in test [5]; 0.369 µM (active) in [6]. Further, the Potency is 2.33 µM (active) in test [7], 0.369 µM (active) in [8], 0.585 µM (active) in [9] and 0.743 µM (active) in test [10]. Besides, the Potency result in test [13] and in [11] was “inactive” throughout.
In the case of `Cn1c2ccccc2c2c3c(c4c5ccccc5n(CCC#N)c4c21)CNC3=O`, the Potency in [1] is 5.85 µM (active); in [2] it was 4.14 µM (active); in test [8], 9.27 µM (active); in [9], 11.7 µM (active); in [10] it was 14.8 µM (active). The Potency entry in test [14], in test [6] and in [13] was “inactive” each time.
Consider `O=C(C=Cc1cccc(S(=O)(=O)Nc2ccccc2)c1)NO`, for which the Potency in [1] is 1.7 µM (active); in test [2], 0.759 µM (active); in [3], 2.69 µM (active); in test [5], 5.37 µM (active); in test [6] it was 1.91 µM (active); in test [7] it was 5.37 µM (active). The Potency in [8] is 1.91 µM (active); in test [9], 7.59 µM (active); in test [10], 13.6 µM (active). In addition, in test [13], the Potency result is “inactive”.
With `O=C(NC1CCNCC1)c1[nH]ncc1NC(=O)c1c(Cl)cccc1Cl`, the Potency was 2.4 µM (active) in [1]; 2.4 µM (active) in test [2]; 1.17 µM (active) in [4]; 0.737 µM (active) in test [5]; 0.465 µM (active) in test [7]; 2.69 µM (active) in [8]. Further, the Potency in test [9] is 2.4 µM (active); in [10], 1.05 µM (active). Moreover, the Potency result in test [14] and in test [13] was “inactive” in each case.
For the molecule `Cc1cc(Nc2cc(NC(=O)c3c(Cl)cccc3Cl)ccn2)nc(N)n1`, the Potency was 5.22 µM (active) in [1]; 0.827 µM (active) in test [2]; 20.8 µM (active) in [14]; 24 µM (active) in test [7]; 1.31 µM (active) in [8]; 0.369 µM (active) in test [9]. The Potency in [10] is 13.6 µM (active). The Potency entry in test [5] and in test [13] was “inactive” in each case.
With `CCCCc1nc2cc(C=CC(=O)NO)ccc2n1CCN(CC)CC`, the Potency in test [1] was 1.85 µM (active); in [2] it was 1.31 µM (active); in [3], 1.31 µM (active); in [12], 1.85 µM (active); in [4] it was 1.31 µM (active); in test [5] it was 2.33 µM (active). Moreover, the Potency in test [6] is 1.47 µM (active); in test [7], 3.69 µM (active); in test [8], 2.61 µM (active); in test [9] it was 2.93 µM (active); in test [10], 3.32 µM (active). Further, the Potency result in test [13] was “inactive”.
For `C[C@@H](Oc1cc(-c2cnn(C3CCNCC3)c2)cnc1N)c1c(Cl)ccc(F)c1Cl`, the Potency in test [1] was 20.8 µM (active); in [2], 4.65 µM (active); in test [3] it was 13.1 µM (active); in [6], 18.5 µM (active); in test [7], 7.37 µM (active); in test [8] it was 13.1 µM (active). Also, the Potency in test [9] is 14.7 µM (active); in test [10], 7.43 µM (active). Also, the Potency result in [13] and in test [11] was “inactive” each time.
For the molecule `CC[C@@]1(O)C(=O)OCc2c1cc1n(c2=O)Cc2cc3cc(O)ccc3nc2-1`, the Potency in test [1] was 0.0208 µM (active); in [2] it was 0.0131 µM (active); in [3], 0.0657 µM (active); in test [6], 0.657 µM (active); in test [7] it was 0.585 µM (active); in [8] it was 0.0465 µM (active). Further, the Potency in [9] is 0.0928 µM (active); in [10], 1.87 µM (active).
For `CC(C)(C)c1cnc(CSc2cnc(NC(=O)C3CCNCC3)s2)o1`, the Potency was 0.261 µM (active) in [1]; 0.465 µM (active) in [2]; 0.329 µM (active) in test [4]; 0.585 µM (active) in [5]; 0.465 µM (active) in test [8]; 0.329 µM (active) in test [9]. Moreover, in test [10], the Potency was 0.935 µM (active). Further, the Potency result in test [14] and in test [13] was “inactive” each time.
In the case of `Nc1ncnc2c1c(-c1cnc3[nH]ccc3c1)nn2C1CCCC1`, the Potency in test [1] was 2.33 µM (active); in [2] it was 1.47 µM (active); in test [3], 0.414 µM (active); in [6], 2.93 µM (active); in [7], 0.585 µM (active); in [8] it was 1.85 µM (active). Also, the Potency in test [9] was 1.85 µM (active); in test [10], 1.87 µM (active). Besides, the Potency result in test [13] and in [11] was “inactive” each time.
Take `OCCCNc1cc(-c2ccnc(Nc3cccc(Cl)c3)n2)ccn1`: the Potency is 0.261 µM (active) in test [1]; 0.165 µM (active) in test [2]; 0.0522 µM (active) in test [4]; 0.414 µM (active) in [7]; 0.261 µM (active) in test [8]; 0.329 µM (active) in [9]. Besides, the Potency in test [10] was 0.148 µM (active). In addition, the Potency entry in test [14] and in [13] was “inactive” each time.
For `COc1c(OCCCN2CCOCC2)ccc2c3n(c(=NC(=O)c4cnc(N)nc4)nc12)CCN3`, the Potency in test [1] is 6.44 µM (active); in test [2], 1.02 µM (active); in test [3] it was 0.229 µM (active); in [6] it was 0.644 µM (active); in [7] it was 0.456 µM (active); in test [8] it was 0.644 µM (active). In addition, the Potency in test [9] is 2.29 µM (active); in [10] it was 2.04 µM (active). The Potency entry in test [12] and in [13] was “inactive” throughout. Besides, the activity change, negative = inhibition in test [11] was 19.8% [at 19.1 µM].
For `CC(=O)OCC(=O)[C@@]1(O)[C@H](C)C[C@H]2[C@@H]3C=C(C)C4=Cc5c(cnn5-c5ccccc5)C[C@]4(C)[C@@H]3[C@@H](O)C[C@@]21C`, the Potency in test [1] was 13.1 µM (active); in test [2] it was 4.14 µM (active); in test [3], 18.5 µM (active); in [5], 9.27 µM (active); in [6], 16.5 µM (active); in test [7], 16.5 µM (active). The Potency in test [8] was 14.7 µM (active); in test [9] it was 16.5 µM (active); in [10] it was 14.8 µM (active). For the same molecule, in test [13], the Potency entry is “inactive”.
For the molecule `Cc1ccc(-c2ncn(-c3ccc(Nc4nccc(-c5cccc(N6CCOCC6)c5)n4)cc3)n2)cn1`, the Potency is 0.0851 µM (active) in test [1]; 0.135 µM (active) in test [2]; 0.24 µM (active) in [12]; 0.24 µM (active) in test [5]; 0.107 µM (active) in test [6]; 0.12 µM (active) in test [7]. Moreover, the Potency in test [8] was 0.107 µM (active); in test [9] it was 0.537 µM (active); in [10], 0.303 µM (active). Also, the Potency result in test [14] and in test [13] was “inactive” in each case.
